# Experiments:
# Assay in all cases: DAPPL (digital affinity profiling via proximity ligation, sequencing); 10 mM Tris-HCl pH 7.5, 50 mM NaCl, 1 mM DTT, 4% glycerol, room temperature, 30 min; GST-TFs on glutathione beads, 16-mer random dsDNA library, 0.1% formaldehyde crosslink after washing; high values mean tight binding
# [1] = molecular target: T1, FLI1 (Homo sapiens, UniProt Q01543 1-452); settings: protein: recombinant; tags: N-terminal GST; dsDNA, one strand shown
# T1 sequence: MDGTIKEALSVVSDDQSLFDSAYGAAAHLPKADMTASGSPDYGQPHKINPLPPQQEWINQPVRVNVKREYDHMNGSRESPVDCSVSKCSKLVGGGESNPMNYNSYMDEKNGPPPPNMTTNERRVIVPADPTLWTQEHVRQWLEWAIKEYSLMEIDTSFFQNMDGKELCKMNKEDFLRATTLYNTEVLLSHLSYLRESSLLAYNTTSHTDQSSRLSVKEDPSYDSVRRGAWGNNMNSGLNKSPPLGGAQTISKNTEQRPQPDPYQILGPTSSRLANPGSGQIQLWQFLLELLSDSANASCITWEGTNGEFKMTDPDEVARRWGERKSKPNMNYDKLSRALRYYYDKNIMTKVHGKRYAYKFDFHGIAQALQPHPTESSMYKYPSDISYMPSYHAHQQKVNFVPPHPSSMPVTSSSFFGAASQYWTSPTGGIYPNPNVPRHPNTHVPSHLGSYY
# Method in brief: (§1)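 A tag-only sample was pooled with DNA-barcoded human transcription factors that had been expressed in yeast as GST fusions and captured on glutathione beads. The pools were incubated for 30 min at room temperature with 200 nmole of a random double-stranded 16-mer DNA library in Tris/NaCl/DTT/glycerol buffer, then washed, crosslinked with 0.1% formaldehyde, proximity-ligated (BsaI/T4 ligase, 1 h, 37 °C), PCR-amplified and sequenced on an Illumina NextSeq500. Binding signal is each hexamer's read frequency for a factor divided by its frequency for the tag-only sample.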
# [2] = molecular target: T2, ELK1 (Homo sapiens, UniProt P19419 1-428); settings: protein: recombinant; tags: N-terminal GST; dsDNA, one strand shown
# T2 sequence: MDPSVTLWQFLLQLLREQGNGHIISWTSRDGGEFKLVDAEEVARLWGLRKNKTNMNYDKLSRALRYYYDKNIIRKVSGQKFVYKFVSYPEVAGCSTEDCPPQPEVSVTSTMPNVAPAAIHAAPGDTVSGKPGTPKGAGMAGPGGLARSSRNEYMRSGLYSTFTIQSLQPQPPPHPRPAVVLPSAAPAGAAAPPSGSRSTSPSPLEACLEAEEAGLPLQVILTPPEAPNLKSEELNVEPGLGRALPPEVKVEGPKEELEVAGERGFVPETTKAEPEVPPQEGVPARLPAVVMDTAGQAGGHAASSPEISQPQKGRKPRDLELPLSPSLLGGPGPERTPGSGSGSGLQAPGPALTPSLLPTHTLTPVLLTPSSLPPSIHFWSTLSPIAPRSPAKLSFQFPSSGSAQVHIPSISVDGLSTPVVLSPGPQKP
# Method in brief: as §1
# [3] = molecular target: T3, GABPA (Homo sapiens, UniProt Q06546 1-454); settings: protein: recombinant; tags: N-terminal GST; dsDNA, one strand shown
# T3 sequence: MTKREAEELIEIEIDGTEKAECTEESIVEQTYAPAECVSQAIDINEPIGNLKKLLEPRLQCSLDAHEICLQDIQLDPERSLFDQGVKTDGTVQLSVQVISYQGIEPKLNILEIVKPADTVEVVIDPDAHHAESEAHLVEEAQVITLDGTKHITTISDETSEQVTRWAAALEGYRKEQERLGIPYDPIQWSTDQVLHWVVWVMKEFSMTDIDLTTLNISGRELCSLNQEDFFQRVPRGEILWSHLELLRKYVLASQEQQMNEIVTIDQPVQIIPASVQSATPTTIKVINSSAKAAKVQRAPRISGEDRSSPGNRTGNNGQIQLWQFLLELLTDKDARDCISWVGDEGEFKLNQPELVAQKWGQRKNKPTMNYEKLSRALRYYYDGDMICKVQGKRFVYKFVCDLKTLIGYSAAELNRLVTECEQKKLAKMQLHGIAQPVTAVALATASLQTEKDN
# Method in brief: as §1
# [4] = molecular target: T4, ERG (Homo sapiens, UniProt P11308 1-479); settings: protein: recombinant; tags: N-terminal GST; dsDNA, one strand shown
# T4 sequence: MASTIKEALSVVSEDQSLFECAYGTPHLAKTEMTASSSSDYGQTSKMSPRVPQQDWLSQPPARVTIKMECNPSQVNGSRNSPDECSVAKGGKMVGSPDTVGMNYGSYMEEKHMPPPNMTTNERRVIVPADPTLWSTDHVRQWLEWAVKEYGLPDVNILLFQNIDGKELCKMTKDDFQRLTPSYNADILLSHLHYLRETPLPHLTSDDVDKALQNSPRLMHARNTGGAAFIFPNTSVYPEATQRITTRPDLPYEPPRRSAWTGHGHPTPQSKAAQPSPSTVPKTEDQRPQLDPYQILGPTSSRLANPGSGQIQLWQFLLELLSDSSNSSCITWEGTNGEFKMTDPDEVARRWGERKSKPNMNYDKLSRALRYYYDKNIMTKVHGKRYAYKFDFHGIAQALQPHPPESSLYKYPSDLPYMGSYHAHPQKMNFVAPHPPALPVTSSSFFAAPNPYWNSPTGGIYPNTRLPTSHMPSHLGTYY
# Method in brief: as §1
# [5] = molecular target: ELF1 (Homo sapiens, UniProt P32519 1-619); settings: protein: recombinant; tags: N-terminal GST; dsDNA, one strand shown
# Method in brief: as §1
# [6] = molecular target: T5, EHF (Homo sapiens, UniProt Q9NZC4 1-300); settings: protein: recombinant; tags: N-terminal GST; dsDNA, one strand shown
# T5 sequence: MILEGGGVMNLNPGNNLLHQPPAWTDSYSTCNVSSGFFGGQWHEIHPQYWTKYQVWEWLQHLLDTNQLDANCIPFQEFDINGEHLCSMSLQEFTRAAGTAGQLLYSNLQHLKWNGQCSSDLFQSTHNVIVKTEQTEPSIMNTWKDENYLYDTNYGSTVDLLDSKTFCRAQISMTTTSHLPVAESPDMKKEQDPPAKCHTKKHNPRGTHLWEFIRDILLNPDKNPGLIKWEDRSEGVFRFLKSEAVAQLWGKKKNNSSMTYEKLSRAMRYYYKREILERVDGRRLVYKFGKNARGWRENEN
# Method in brief: as §1
# [7] = molecular target: SPI1 (Homo sapiens, UniProt P17947 1-270); settings: protein: recombinant; tags: N-terminal GST; dsDNA, one strand shown
# Method in brief: as §1
# [8] = molecular target: SPIB (Homo sapiens, UniProt Q01892 1-262); settings: protein: recombinant; tags: N-terminal GST; dsDNA, one strand shown
# Method in brief: as §1
# [9] = molecular target: T6, ELK3 (Homo sapiens, UniProt P41970 1-407); settings: protein: recombinant; tags: N-terminal GST; dsDNA, one strand shown
# T6 sequence: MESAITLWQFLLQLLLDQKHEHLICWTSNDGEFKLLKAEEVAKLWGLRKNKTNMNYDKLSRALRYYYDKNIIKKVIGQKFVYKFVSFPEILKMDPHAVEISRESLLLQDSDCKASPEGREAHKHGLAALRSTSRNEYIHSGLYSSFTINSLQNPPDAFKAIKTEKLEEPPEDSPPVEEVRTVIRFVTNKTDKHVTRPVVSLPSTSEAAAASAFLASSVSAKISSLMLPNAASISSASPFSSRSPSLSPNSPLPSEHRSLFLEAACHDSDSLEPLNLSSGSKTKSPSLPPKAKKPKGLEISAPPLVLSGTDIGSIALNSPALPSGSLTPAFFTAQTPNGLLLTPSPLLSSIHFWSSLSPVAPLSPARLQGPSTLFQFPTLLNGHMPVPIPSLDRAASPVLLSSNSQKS
# Method in brief: as §1
# [10] = molecular target: T7, FEV (Homo sapiens, UniProt Q99581 1-238); settings: protein: recombinant; tags: N-terminal GST; dsDNA, one strand shown
# T7 sequence: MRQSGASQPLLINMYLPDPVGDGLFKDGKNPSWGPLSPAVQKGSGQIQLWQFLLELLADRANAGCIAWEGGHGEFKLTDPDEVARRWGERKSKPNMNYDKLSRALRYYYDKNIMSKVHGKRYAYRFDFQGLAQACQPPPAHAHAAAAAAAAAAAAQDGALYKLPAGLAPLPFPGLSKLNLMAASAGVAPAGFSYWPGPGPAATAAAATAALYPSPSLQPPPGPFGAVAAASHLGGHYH
# Method in brief: as §1
# [11] = molecular target: ETV5 (Homo sapiens, UniProt P41161 1-510); settings: protein: recombinant; tags: N-terminal GST; dsDNA, one strand shown
# Method in brief: as §1
# [12] = molecular target: HSF1 (Homo sapiens, UniProt Q00613 1-529); settings: protein: recombinant; tags: N-terminal GST; chain copies: 3; dsDNA, one strand shown
# Method in brief: as §1
# [13] = molecular target: T8, SPIC (Homo sapiens, UniProt Q8N5J4 1-248); settings: protein: recombinant; tags: N-terminal GST; dsDNA, one strand shown
# T8 sequence: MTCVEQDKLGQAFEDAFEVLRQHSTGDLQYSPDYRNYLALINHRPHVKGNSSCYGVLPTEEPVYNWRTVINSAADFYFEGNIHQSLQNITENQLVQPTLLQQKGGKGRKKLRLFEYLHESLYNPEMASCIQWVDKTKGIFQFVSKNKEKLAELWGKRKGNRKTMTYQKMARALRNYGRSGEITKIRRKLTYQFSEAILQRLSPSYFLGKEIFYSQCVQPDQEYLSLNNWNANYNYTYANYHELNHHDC
# Method in brief: as §1
# [14] = molecular target: ELF4 (Homo sapiens, UniProt Q99607 1-663); settings: protein: recombinant; tags: N-terminal GST; dsDNA, one strand shown
# Method in brief: as §1
# [15] = molecular target: T9, ELK4 (Homo sapiens, UniProt P28324-2 1-405); settings: protein: recombinant; tags: N-terminal GST; dsDNA, one strand shown
# T9 sequence: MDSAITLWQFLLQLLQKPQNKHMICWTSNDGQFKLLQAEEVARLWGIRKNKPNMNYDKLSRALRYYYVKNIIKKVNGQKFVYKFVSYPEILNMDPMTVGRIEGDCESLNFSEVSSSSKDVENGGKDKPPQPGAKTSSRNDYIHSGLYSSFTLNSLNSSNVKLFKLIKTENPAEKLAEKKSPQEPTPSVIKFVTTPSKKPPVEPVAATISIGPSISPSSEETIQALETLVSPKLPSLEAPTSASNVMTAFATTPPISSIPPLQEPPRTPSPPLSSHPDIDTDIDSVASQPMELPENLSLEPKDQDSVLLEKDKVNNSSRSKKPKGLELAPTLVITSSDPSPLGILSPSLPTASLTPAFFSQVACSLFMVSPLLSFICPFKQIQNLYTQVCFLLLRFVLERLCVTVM
# Method in brief: as §1
# [16] = molecular target: T10, ETV2 (Homo sapiens, UniProt O00321 1-342); settings: protein: recombinant; tags: N-terminal GST; dsDNA, one strand shown
# T10 sequence: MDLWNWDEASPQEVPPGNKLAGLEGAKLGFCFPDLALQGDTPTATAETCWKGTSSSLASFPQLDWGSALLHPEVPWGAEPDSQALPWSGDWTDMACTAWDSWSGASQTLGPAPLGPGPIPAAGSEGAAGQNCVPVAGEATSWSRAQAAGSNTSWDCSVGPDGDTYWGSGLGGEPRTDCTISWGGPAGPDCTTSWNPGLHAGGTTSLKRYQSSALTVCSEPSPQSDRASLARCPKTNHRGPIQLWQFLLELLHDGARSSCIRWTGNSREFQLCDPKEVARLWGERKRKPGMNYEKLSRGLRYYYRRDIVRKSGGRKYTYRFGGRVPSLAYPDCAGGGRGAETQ
# Method in brief: as §1
# [17] = molecular target: T11, ELF3 (Homo sapiens, UniProt P78545 1-371); settings: protein: recombinant; tags: N-terminal GST; dsDNA, one strand shown
# T11 sequence: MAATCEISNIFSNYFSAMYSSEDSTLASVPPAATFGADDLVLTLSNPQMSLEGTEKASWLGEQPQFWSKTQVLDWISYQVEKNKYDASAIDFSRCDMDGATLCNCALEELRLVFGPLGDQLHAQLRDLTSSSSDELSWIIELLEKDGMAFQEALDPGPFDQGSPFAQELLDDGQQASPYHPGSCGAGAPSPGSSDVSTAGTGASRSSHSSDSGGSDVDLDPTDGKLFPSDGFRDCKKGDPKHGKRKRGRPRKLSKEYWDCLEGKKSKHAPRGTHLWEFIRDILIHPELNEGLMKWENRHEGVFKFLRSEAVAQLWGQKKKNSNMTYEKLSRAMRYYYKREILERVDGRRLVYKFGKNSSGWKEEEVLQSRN
# Method in brief: as §1
# [18] = molecular target: CRX (Homo sapiens, UniProt O43186 1-299); settings: protein: recombinant; tags: N-terminal GST; dsDNA, one strand shown
# Method in brief: as §1
# [19] = molecular target: ETV1 (Homo sapiens, UniProt P50549 1-477); settings: protein: recombinant; tags: N-terminal GST; dsDNA, one strand shown
# Method in brief: as §1
# Chain of ELF4 (Q99607 whole entry): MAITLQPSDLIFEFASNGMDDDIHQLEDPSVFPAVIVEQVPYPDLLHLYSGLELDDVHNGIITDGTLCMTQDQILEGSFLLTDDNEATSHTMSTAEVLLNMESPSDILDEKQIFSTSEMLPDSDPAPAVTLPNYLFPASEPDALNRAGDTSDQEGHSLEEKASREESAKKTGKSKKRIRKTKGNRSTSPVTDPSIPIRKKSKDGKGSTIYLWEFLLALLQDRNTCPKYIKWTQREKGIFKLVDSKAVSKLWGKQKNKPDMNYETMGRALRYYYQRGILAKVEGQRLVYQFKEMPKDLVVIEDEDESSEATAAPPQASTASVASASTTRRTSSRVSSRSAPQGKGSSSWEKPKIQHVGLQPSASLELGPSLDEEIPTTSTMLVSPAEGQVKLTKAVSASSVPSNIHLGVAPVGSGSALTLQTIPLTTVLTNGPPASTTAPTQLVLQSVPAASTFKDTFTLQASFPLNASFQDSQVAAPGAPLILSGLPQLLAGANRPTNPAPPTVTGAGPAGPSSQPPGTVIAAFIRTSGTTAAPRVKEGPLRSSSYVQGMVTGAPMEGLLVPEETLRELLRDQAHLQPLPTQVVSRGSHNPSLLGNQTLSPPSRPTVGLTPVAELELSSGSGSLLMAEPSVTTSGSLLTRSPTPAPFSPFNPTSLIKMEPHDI
# Chain of HSF1 (Q00613 whole entry): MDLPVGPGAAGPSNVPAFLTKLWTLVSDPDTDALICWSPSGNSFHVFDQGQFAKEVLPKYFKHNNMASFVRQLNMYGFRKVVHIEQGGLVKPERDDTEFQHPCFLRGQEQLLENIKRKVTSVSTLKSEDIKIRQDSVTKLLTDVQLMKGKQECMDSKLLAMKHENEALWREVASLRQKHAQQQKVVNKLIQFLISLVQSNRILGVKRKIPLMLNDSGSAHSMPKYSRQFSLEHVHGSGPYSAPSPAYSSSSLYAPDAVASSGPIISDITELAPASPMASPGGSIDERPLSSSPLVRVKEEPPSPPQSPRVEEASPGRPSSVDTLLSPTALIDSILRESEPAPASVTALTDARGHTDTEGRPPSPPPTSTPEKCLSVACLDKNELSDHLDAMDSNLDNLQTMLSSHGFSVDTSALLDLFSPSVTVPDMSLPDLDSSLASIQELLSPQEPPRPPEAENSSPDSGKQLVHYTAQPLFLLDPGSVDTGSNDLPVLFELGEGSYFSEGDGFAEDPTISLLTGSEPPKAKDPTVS
# Chain of ETV1 (P50549 whole entry): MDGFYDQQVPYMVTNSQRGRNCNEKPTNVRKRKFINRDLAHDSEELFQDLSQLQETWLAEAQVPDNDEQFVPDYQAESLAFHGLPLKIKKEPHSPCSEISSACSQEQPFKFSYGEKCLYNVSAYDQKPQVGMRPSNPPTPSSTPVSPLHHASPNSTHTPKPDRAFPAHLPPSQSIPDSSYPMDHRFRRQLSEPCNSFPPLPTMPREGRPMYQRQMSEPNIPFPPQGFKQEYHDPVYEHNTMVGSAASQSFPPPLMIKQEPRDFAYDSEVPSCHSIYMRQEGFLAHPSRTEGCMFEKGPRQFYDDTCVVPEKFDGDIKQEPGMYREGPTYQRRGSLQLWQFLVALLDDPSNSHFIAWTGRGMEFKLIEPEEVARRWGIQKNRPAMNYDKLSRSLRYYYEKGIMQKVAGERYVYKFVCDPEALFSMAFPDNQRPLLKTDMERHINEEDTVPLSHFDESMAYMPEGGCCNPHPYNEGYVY
# Chain of ETV5 (P41161 whole entry): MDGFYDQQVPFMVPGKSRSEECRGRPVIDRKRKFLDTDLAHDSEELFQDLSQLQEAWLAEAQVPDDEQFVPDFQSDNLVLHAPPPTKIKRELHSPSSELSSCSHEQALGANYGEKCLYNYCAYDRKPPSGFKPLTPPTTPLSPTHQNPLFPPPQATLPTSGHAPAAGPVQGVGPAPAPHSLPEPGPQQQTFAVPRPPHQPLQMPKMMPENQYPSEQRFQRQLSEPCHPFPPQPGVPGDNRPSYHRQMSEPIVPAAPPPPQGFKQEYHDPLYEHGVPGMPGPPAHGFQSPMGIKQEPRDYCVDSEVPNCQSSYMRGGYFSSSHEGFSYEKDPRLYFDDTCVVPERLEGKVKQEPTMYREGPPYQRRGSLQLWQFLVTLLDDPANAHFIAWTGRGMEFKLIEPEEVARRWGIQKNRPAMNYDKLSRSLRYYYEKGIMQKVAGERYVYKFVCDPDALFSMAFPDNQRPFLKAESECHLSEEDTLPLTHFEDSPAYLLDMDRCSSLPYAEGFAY
# Chain of ELF1 (P32519 whole entry): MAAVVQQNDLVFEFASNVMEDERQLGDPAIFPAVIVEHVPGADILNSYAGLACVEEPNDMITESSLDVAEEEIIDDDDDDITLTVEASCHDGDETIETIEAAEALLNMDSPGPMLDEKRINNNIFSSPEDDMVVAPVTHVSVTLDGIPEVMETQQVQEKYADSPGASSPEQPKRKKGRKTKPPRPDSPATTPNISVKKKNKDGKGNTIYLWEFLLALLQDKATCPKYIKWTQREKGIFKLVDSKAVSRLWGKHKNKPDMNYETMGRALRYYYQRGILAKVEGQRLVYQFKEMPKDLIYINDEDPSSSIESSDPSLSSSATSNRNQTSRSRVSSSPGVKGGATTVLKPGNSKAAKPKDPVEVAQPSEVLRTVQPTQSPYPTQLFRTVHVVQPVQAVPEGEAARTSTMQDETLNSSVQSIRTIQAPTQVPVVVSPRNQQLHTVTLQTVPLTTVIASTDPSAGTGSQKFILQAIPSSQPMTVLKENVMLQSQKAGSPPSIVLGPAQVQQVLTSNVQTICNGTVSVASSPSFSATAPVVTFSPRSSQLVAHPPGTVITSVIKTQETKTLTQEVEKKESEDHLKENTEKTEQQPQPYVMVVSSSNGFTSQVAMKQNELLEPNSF
# Chain of CRX (O43186 whole entry): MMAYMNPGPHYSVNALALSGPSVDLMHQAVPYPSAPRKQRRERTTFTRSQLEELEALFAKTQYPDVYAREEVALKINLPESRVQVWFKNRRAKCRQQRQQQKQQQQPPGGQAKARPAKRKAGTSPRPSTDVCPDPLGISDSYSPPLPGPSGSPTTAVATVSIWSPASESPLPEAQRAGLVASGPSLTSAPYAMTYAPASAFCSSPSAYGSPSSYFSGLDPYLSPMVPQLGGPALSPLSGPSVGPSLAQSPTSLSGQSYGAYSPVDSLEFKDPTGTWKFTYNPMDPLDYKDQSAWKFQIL
# Chain of SPIB (Q01892 whole entry): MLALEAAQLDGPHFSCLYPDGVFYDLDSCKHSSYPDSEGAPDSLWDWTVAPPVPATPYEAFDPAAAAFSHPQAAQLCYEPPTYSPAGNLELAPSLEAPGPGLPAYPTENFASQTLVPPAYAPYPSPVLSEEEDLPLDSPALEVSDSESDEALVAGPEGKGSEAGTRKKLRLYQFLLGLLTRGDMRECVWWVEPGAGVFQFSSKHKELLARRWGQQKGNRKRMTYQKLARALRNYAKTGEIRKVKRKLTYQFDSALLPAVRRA
sequence,measurement,setting,value
GCATTT,binding signal,[1],"1.38 fold enrichment (6-mer frequency, TF over GST control)"
same,binding signal,[2],"1.38 fold enrichment (6-mer frequency, TF over GST control)"
same,binding signal,[3],"1.36 fold enrichment (6-mer frequency, TF over GST control)"
same,binding signal,[4],"1.3 fold enrichment (6-mer frequency, TF over GST control)"
same,binding signal,[5],"1.33 fold enrichment (6-mer frequency, TF over GST control)"
same,binding signal,[6],"1.37 fold enrichment (6-mer frequency, TF over GST control)"
same,binding signal,[7],"1.58 fold enrichment (6-mer frequency, TF over GST control)"
same,binding signal,[8],"1.38 fold enrichment (6-mer frequency, TF over GST control)"
same,binding signal,[9],"1.4 fold enrichment (6-mer frequency, TF over GST control)"
same,binding signal,[10],"1.57 fold enrichment (6-mer frequency, TF over GST control)"
same,binding signal,[11],"1.38 fold enrichment (6-mer frequency, TF over GST control)"
same,binding signal,[12],"1.15 fold enrichment (6-mer frequency, TF over GST control)"
same,binding signal,[13],"1.37 fold enrichment (6-mer frequency, TF over GST control)"
same,binding signal,[14],"1.4 fold enrichment (6-mer frequency, TF over GST control)"
same,binding signal,[15],"1.27 fold enrichment (6-mer frequency, TF over GST control)"
same,binding signal,[16],"1.25 fold enrichment (6-mer frequency, TF over GST control)"
same,binding signal,[17],"1.33 fold enrichment (6-mer frequency, TF over GST control)"
same,binding signal,[18],"1.16 fold enrichment (6-mer frequency, TF over GST control)"
same,binding signal,[19],"1.37 fold enrichment (6-mer frequency, TF over GST control)"

# Reference: paper PMC7862700, “An all-to-all approach to the identification of sequence-specific readers for epigenetic DNA modifications on cytosine”
